Screening results as filed in PubChem.
IDE act: IDE (human) activation, cell-based. AID 493087. HEK cells, FAbeta-B cleavage, fluorescence polarization; 0% vehicle, 100% cell-free pure enzyme wells. hit rate 0.073% among 340,000. activation, % at 5.96 µM;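 active means activation above the mean of all tested compounds plus 3 SD, set per screening campaign, cut at about 17% in these data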
Target sequence (P14735 whole entry, looked up): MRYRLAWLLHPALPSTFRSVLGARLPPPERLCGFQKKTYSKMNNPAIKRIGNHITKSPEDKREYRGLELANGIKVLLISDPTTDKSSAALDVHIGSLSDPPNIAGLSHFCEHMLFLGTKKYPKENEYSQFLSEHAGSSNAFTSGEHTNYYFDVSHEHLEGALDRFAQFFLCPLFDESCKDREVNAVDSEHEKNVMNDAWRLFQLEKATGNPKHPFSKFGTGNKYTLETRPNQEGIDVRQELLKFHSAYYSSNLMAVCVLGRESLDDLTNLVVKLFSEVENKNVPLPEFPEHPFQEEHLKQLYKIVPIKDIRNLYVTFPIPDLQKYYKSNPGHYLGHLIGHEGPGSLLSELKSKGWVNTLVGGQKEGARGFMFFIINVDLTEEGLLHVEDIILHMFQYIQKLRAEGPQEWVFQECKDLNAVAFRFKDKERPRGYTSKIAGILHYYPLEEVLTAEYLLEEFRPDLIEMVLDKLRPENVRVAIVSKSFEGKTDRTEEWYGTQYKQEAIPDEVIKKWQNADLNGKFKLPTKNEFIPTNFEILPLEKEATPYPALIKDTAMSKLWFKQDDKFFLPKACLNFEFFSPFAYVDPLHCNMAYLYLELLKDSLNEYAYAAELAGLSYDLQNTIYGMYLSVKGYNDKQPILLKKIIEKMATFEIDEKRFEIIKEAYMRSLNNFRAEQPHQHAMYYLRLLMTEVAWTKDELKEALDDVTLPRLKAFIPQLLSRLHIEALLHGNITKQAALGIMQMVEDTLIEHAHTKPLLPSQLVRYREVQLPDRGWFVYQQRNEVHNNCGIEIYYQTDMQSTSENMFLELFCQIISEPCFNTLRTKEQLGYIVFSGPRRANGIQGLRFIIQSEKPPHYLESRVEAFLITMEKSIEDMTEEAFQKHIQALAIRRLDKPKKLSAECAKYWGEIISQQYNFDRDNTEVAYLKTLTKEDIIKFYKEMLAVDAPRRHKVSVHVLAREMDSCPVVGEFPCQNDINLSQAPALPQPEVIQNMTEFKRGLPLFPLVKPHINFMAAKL
IDE cell inh: inhibits human insulin-degrading enzyme in HEK cells | P14735 | FAbetaB cleavage, fluorescence polarization | inhibition, % at 5.59 µM | hit rate 0.41% among 320,000 | AID 434962;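 active means percent inhibition above the average of all tested compounds plus 3 SD, set per screening campaign, cut at about 16% in these data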;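 further: IDE supplied by intact live HEK cells; FP after avidin binding of uncleaved biotin substrate so inhibition keeps polarization high; 0% = DMSO wells and 100% = 60 µM reference IDE inhibitor Ii1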
CaV13 FRET inh: Primary screen for inhibitors of IQ motif and Ca2+-dependent inactivation inhibitor domain binding in CACNA1D, Förster resonance energy transfer in living cells, …. HEK cells, CFP/YFP FRET ICDI-IQ, plate reader, 10 min; percent FRET-ratio fall versus neutral wells. inhibition, % at 12.3 µM. hit rate 0.098% among 340,000;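 active means mean replicate inhibition of at least 30% and at least 1% of replicates passing that level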;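 further: 0% = median of the neutral control wells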
ALR inh: blocks human ALR sulfhydryl oxidase activity | P55789 | purified ALR, DTT oxidation, H2O2 HRP-luminol luminescence | inhibition, % (concentration not given with the values) | hit rate 3.8% among 290,000 | AID 485317;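 active means mean replicate inhibition above about 79%, with every replicate also reaching it, limit read from the data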
PfM18AAP inh-1: blocks P. falciparum M18 aspartyl aminopeptidase | inhibition, % at 7.35 µM | hit rate 1.2% among 290,000 | recombinant PfM18AAP, H-Glu-NHMec fluorogenic cleavage | AID 1822;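 active means inhibition above the campaign mean inhibition over all tested compounds plus 3 SD, cut at about 28% in these data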;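 further: 0% = plate median of test compound wells and 100% = 2 mM ZnCl2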
PolyA inhibitor: yeast polyadenylation inhibition | hit rate 0.02% among 300,000 | S. cerevisiae SKY197-pL101 polyadenylation reporter, beta-gal luminescence; efflux-impaired pdr1/pdr3 knockout yeast; score 100 = 6 SD above DMSO | activity score, % at 12 µM;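 active means lowest replicate activity score at least 50, where 100 means six control SD above control mean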;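 further: yeast exposed to compound for 9 h at 30 °C; higher score means more reporter readthrough which indicates perturbed polyadenylation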
PfM18AAP inh-2: confirmation of Plasmodium falciparum M18 aspartyl aminopeptidase inhibitors. shares compounds with PfM18AAP inh-1. recombinant PfM18AAP, H-Glu-NHMec fluorogenic cleavage. inhibition, % at 7.35 µM. hit rate 28% among 2,400. AID 2170;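 active means mean inhibition over replicate wells above the hit cutoff set for the earlier primary screen, cut at about 29% in these data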;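 further: 0% = median of test compound wells and 100% = 2 mM ZnCl2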
CTSL1 confirm: Cathepsin L (human) inhibition, confirmation; purified cathepsin L1, Z-Leu-Arg-MCA fluorescence; inhibition, % at 5.96 µM; shares compounds with PfM18AAP inh-1; AID 2178; 2,400 tested, under 10 active;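 active means average inhibition across replicates above the hit cutoff set in the earlier primary screen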;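 further: 0% = median of test compound wells and 100% = Z-Phe-Ala-diazomethylketone 1 µM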
* marks the source's active call; other numbers are inactive results; x = no result shown. Rows were chosen to be rich in hits. Some 4.1% of all compounds tested hit in one or more screens of this group.

SMILES	IDE act	IDE cell inh	CaV13 FRET inh	ALR inh	PfM18AAP inh-1	PolyA inhibitor	PfM18AAP inh-2	CTSL1 confirm
CN1CCc2cccc3c2[C@@H]1Cc1ccc(O)c(O)c1-3	-13	4	x	x	36*	x	79*	3
COc1ccc(OCCC(=O)OCC(=O)c2ccc[nH]2)cc1	3	7	-3	-13	4	28	x	x
COc1cccc(C2C(C#N)=C(N)OC3=C2C(=O)CC(c2ccco2)C3)c1OCc1ccc(F)cc1 (stereo not drawn)	3	-2	-5	-5	35*	-18	-53	-6
O=C1NC(=O)/C(=C\c2ccc(N3CCOCC3)o2)N1	3	7	-5	12	37*	3	-30	-6
Cc1occc1-c1nnc(SCC(N)=O)o1	5	0	-16	-5	-3	-5	x	x
COc1ccc(NC2CC(=O)N(c3cccc(C)c3)C2=O)cc1 (stereo not drawn)	8	-1	-2	-6	1	-16	x	x
CCC(C)NC(=O)CN(c1cc(C)cc(C)c1)S(=O)(=O)c1c(C)[nH]c(=O)[nH]c1=O (stereo not drawn)	2	3	-6	-5	-6	17	x	x
Cc1cccc2[nH]c3c(N4CCC5(CC4)OCCO5)ncnc3c12	-5	3	-3	69	-1	-15	x	x
O=C1CCCCCCC1Sc1ccccc1[N+](=O)[O-] (stereo not drawn)	-1	0	-2	x	38*	4	-48	0
COc1cnc(-c2ccccn2)nc1Oc1ccc(Cl)c2ccccc12	2	0	-6	-31	3	-58	x	x
COc1cccc2c(N/N=C/c3ccc(O)c(O)c3)cc(C)nc12	6	2	-3	99*	56*	4	32*	-1
CC(C)CC1CC(C)(c2csc(NNC(=O)c3ccccc3)n2)OC1=O (stereo not drawn)	0	2	-4	51	33*	-15	-10	-1
CC(O)[C@@H](NC(=O)C1CCC(CNC(=O)[C@H](Cc2ccccc2)NC(=O)OC(C)(C)C)CC1)C(=O)O (stereo partly drawn)	3	1	-18	x	-2	1	x	x
O=C(O)CCNc1cc2ccccc2cc1C(=O)O	-1	-5	-5	42	35*	-10	-4	-3
O=C1NCCCC2c3c(cc(Br)c(O)c3Br)OC12N1CCCCC1 (stereo not drawn)	-4	6	-5	99*	51*	-8	-93	3
O=C(C=Cc1ccc2c(c1)OCO2)c1ccccc1	-7	x	-6	x	x	x	x	x
CCOC(=O)c1oc2cc(O)cc(C)c2c1C	-3	x	-11	x	x	x	x	x
CC1CC(C)CN(S(=O)(=O)N2CCCC(C(=O)NC3CCCCC3C)C2)C1 (stereo not drawn)	4	1	-5	-1	-3	-18	x	x
CCOc1ccccc1N/C(=C(/C(Cl)=C(Cl)Cl)[N+](=O)[O-])n1cncn1	5	3	-8	-1	83*	x	74*	5
CCNC(=S)/N=C(/Nc1ccc(OC)cc1)Nc1nc(C)cc(C)n1	x	-8	-4	-8	14	-11	x	x
O=S(=O)(Nc1ncn[nH]1)c1ccc2ccccc2c1	3	4	x	-5	51*	9	41*	-2
Oc1ccc(-c2csc(Nc3ccccn3)n2)cc1O	0	1	-3	98*	64*	6	47*	-4
O=C1CNC(=O)N1	2	7	-6	16	8	-9	x	x
O=C(CC1CCCC1)Nc1ccc2c(c1)CCC2	1	4	-1	-4	46*	-7	-30	-5
CCOC(=O)Cc1csc(SCC(=O)Nc2cc(C)ccc2OC)n1	1	1	0	2	-3	5	x	x
